Measurements reported in PubChem BioAssay AID504339 (National Center for Advancing Translational Sciences (NCATS), 2011).
The campaign covered roughly 390,000 compounds. About 17,000 (4.4%) were called active. Entries that show only a call come without a potency. Another 8% or so got no clear call; they are omitted. Calls come from the whole dose curve; as a rule, active = well fitted inhibition curve with a large enough effect; inconclusive = small, poorly fitted or top-dose-only effect; inactive = no such curve, though single readings can be large or run the other way. The sample as a whole holds a higher share of actives than the screen did.

Biological target: Lysine-specific demethylase 4A (Homo sapiens) (UniProt O75164)
Sequence (O75164 whole entry, looked up, the tested form may be a part): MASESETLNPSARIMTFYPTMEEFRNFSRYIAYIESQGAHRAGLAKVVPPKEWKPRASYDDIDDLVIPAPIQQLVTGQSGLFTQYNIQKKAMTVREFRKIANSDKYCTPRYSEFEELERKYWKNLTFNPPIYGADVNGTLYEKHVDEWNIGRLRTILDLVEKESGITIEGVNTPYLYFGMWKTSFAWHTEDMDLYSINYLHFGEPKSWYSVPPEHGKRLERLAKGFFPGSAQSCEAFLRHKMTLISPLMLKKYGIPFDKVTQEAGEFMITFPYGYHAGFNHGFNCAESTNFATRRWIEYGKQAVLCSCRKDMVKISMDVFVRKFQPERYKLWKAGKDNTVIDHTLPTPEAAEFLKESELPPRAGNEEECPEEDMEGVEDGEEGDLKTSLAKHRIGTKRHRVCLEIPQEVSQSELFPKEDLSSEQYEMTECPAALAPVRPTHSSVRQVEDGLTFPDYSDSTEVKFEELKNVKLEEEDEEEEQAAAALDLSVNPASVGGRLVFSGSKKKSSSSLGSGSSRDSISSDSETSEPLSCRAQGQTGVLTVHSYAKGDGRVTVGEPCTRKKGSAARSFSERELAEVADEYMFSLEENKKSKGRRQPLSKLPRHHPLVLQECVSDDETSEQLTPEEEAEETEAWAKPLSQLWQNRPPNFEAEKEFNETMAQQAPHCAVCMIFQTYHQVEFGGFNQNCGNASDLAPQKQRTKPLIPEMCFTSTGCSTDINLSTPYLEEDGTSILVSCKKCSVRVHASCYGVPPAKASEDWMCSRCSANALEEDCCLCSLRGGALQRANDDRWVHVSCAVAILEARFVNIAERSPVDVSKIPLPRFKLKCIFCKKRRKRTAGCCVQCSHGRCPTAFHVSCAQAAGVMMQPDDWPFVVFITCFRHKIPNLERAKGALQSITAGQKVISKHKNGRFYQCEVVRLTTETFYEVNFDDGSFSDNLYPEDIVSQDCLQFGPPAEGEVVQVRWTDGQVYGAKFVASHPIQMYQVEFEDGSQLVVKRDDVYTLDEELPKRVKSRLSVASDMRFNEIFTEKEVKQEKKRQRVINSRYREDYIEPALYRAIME
Experiment: qHTS Assay for Inhibitors of JMJD2A-Tudor Domain; note: nearly all actives have a fitted effect of over 50% in size
Settings: AlphaScreen JMJD2A-Tudor / H3K4me3 peptide binding; series mostly up to 114 µM
Potency is the fitted concentration of half-maximal effect.

Row | SMILES | Potency
1 | Cc1ccc(/C=C/C(=O)Nc2ccc([N+](=O)[O-])c(NC(=O)/C=C/c3ccc(C)o3)c2)o1 | 79.4 µM (active)
2 | COc1ccc(NC(=O)NC(C)c2c(-n3cccc3)sc(C)c2C)cc1OC (centres undefined) | 50.1 µM (active)
3 | CCCCN(Cc1ccccc1)C(=O)C1CCN(Cc2sccc2C)CC1 | 5.62 µM (active)
4 | O=C(NCCCO)C(=O)Nc1c2c(nn1-c1ccccc1)CSC2 | inactive
5 | COc1ccccc1CNc1nccn(-c2ccc(F)cc2)c1=O | inactive
6 | COC(=O)c1ccccc1NC(=O)Cn1c(=O)n(-c2cccc(C(F)(F)F)c2)c(=O)c2c(C)c(C)sc21 | inactive
7 | COc1ccccc1CNC(=O)C(=O)NCC(c1ccco1)S(=O)(=O)c1ccc(F)cc1 (centres undefined) | inactive
8 | O=C(CCc1nc(CN2CCN(S(=O)(=O)c3ccc(Br)cc3)CC2)no1)N1CCCCC1 | inactive
9 | Cc1ccc(OC(=O)CSc2nnc(-c3cccs3)o2)cc1 | inactive
10 | Cn1c(=O)c2c(nc(SCC(=O)Nc3ccc(F)cc3)n2Cc2ccc(Cl)cc2)n(C)c1=O | inactive
11 | CCCNC(=O)C1CCN(c2nc3ccc(C)cc3[nH]2)CC1 | inactive
12 | O=C(NCc1ccc(F)cc1)c1ccc(Cn2c(SCc3ccc(F)cc3)nc3cccnc32)cc1 | inactive
13 | C=CCn1c(-c2ccccc2OCC)n[nH]c1=S | 4.47 µM (active)
14 | Nc1scc[n+]1Cc1cccc2cccnc12 | inactive
15 | O=C(NC1CC(=O)N(c2ccc(F)cc2)C1)c1ccc(S(=O)(=O)N2CCCC2)cc1 (centres undefined) | inactive
16 | Cc1ccc(CCNC(=O)c2ccc3c(c2)nc2n3CCC(C)C2)cc1 (centres undefined) | inactive
17 | Cc1cc(OCC(=O)NCC2(N(C)C)CCCCC2)cc(C)c1Cl | inactive
18 | COc1cccc(CNC(=O)CN2C(=O)CCc3cc(S(=O)(=O)N4CCOCC4)ccc32)c1 | inactive
19 | COc1cc(CN(CC2CCCO2)C(=O)c2ccccc2F)cc(OC)c1OC (centres undefined) | inactive
20 | NS(=O)(=O)c1ccc(NC(=O)COc2ccc(S(=O)(=O)NC3CCCCC3)cc2)cc1 | inactive
21 | CC(C)CNc1ncnc2c1nnn2C | inactive
22 | CSc1nn(Cc2cccc(C)c2)c(N)c1S(=O)(=O)c1ccccc1 | inactive
23 | COc1ccc(CCNC(=O)c2ccc3c(c2)sc2nc(-c4ccc(C)cc4)cn23)cc1OC | inactive
24 | Cc1ccc(C(=O)CSc2nc(-c3ccccc3)nc3c2CCCC3)c(C)c1 | inactive
25 | C=CCn1c(=S)[nH]c2scc(-c3ccco3)c2c1=O | 28.2 µM (active)
26 | Cc1cccc(N=Nc2c(C)[nH]n(-c3ccccc3)c2=O)c1 | 11.2 µM (active)

Row | SMILES | Potency
27 | Cc1ccc(-n2c3nc(=O)[nH]c(=O)c-3cc3c(Cl)cccc32)cc1 | inactive
28 | Cc1nc2ccccn2c(=O)c1NC(=O)c1c(F)cccc1F | inactive
29 | Cc1sc2ncn(CC(=O)N3CCN(c4ccc(F)cc4)CC3)c(=O)c2c1S(=O)(=O)N1CCN(c2ncccn2)CC1 | inactive
30 | O=C(CSc1nccn1Cc1ccc(Cl)cc1)NCc1ccccc1 | inactive
31 | COc1ccc(NC(=O)CCNS(=O)(=O)c2ccc3c(c2)CCCC(=O)N3)cc1Cl | inactive
32 | O=C(NCC(c1ccc(Cl)cc1)N1CCOCC1)c1ccccc1F (centres undefined) | inactive
33 | COc1cc(C2CC(=O)Oc3cc(OC)c(OC)c(OC)c32)cc(OC)c1OC (centres undefined) | inactive
34 | CC(NC(=O)c1ccco1)C(=O)Nc1nc(-c2ccccn2)cs1 (centres undefined) | 44.7 µM (active)
35 | CC(C)C12CN3CC(C(C)C)(CN(C1)C3c1ccc(OCc3ccccc3)cc1)C2=O (centres undefined) | inactive
36 | COc1ccc(NCc2nnc(SCc3ccccc3)n2-c2ccc(OC)cc2)cc1 | 50.1 µM (active)
37 | Cc1cccc(C(C)C)c1NC(=O)C(NS(=O)(=O)c1cccc2nsnc12)c1ccccc1 (centres undefined) | inactive
38 | CCOC(=O)c1cc(OC(=O)c2ccccc2Cl)n(-c2ccccc2)n1 | inactive
39 | CCC(=O)Nc1nnc(S(=O)(=O)N(CC(C)C)c2ccccc2)s1 | inactive
40 | COc1ccc(Cc2nnc(NS(=O)(=O)Cc3ccccc3)s2)cc1 | inactive
41 | COc1ccc(S(=O)(=O)Nc2cc3c(C(=O)OC(C)C)c(C)oc3c3ccccc23)cc1 | inactive
42 | O=C(Nc1ccccc1)O/N=C1\CCCCC1c1ccc([N+](=O)[O-])cc1[N+](=O)[O-] (centres undefined) | inactive
43 | C=CCNC(=O)c1ccc2nc(-c3ccco3)c(-c3ccco3)nc2c1 | inactive
44 | COc1ccccc1NC(=S)N1CCN(C(c2ccccc2)c2ccccc2)CC1 | inactive
45 | CCOC(=O)c1ccc(NC(=O)CCS(=O)(=O)c2ccc3c(c2)oc(=O)n3C)cc1 | inactive
46 | NS(=O)(=O)c1ccc(NC(=O)C(=O)Nc2ccc3nc4n(c(=O)c3c2)CCCCC4)cc1 | inactive
47 | CCc1ccc(CN(Cc2ccco2)C(=O)c2ccccc2Cl)cc1 | inactive
48 | CCOc1cc(C2C(C(=O)OC)=C(C)NC3=C2C(=O)c2ccccc23)ccc1O (centres undefined) | 50.1 µM (active)
49 | CC1CN(CCOc2ccccc2[N+](=O)[O-])CC(C)O1 (centres undefined) | 22.4 µM (active)
50 | Cc1cc(C(=O)OCC(=O)Nc2nnc(C(C)C)s2)c2ccccc2n1 | inactive
51 | COc1ccc(-c2cc(C(=O)NCc3cc(OC)c(OC)c(OC)c3)[nH]n2)cc1 | inactive
52 | Cc1cc(/C=C2/SC(=O)N(CC(=O)OC(C)C)C2=O)c(C)n1C | inactive

Row | SMILES | Potency
53 | COc1ccc(N2CCN(C(=O)c3c(C)oc4nc(C)nc(N5CCCC5)c34)CC2)cc1 | inactive
54 | COc1ccc(S(=O)(=O)NCC(c2ccc(C)cc2)N2CCN(C)CC2)cc1OC (centres undefined) | inactive
55 | CCOC(=O)C1CCCN(S(=O)(=O)c2cc(-c3cc(C)no3)ccc2OC)C1 (centres undefined) | inactive
56 | COc1ccc(C(CCN2CCOCC2)c2c(OC)cc(OC)c3c2OC(=O)CC3c2ccc(OC)cc2)cc1 (centres undefined) | 35.5 µM (active)
57 | O=C(CCc1nc(CN2CCN(S(=O)(=O)c3ccc(F)cc3)CC2)no1)N1CCCCC1 | inactive
58 | O=C1CSC2(C(=O)N(Cc3ccccc3)c3ccccc32)N1c1cccc(F)c1 (centres undefined) | inactive
59 | Cc1cc(C)c(NC(=O)CCc2c(C)nc3c(c(C)nn3C(C)(C)C)c2C)c(C)c1 | inactive
60 | O=C(COC(=O)c1ccc(O)cc1)Nc1nccs1 | inactive
61 | CCOC(=O)c1c(C)oc2nc(C)nc(N3CCN(c4ccc(OC)cc4)CC3)c12 | 39.8 µM (active)
62 | CO/N=C(\N)c1ccc([N+](=O)[O-])cc1 | inactive
63 | O=C(/C=C/c1ccccc1)N1CCN(Cc2cc(=O)n3nc(-c4ccccc4F)sc3n2)CC1 | inactive
64 | N#Cc1ccc(OC2=NS(=O)(=O)c3ccccc32)cc1 | inactive
65 | O=C1c2ccccc2C(=O)c2c1cccc2N1CCN(Cc2ccccc2)CC1 | 14.1 µM (active)
66 | Cc1cccc(C)c1NC(=O)CSc1nnc(-c2ccccc2)n1Cc1ccc2c(c1)OCO2 | inactive
67 | O=C(C1CCC1)N1CCN(c2ccccc2)CC1 | inactive
68 | CCOc1ccc(Nc2c(S(=O)(=O)c3ccccc3)cnc3ccccc23)cc1 | inactive
69 | Cn1c(=O)c2sccc2n2c(CCC(=O)NCc3ccccc3Cl)nnc12 | inactive
70 | Cc1ccc(NC(=O)CCN2C(=O)c3ccccc3C2=O)cc1C | inactive
71 | COC(=O)c1ccccc1NC(=O)c1cc(-c2ccccc2O)no1 | inactive
72 | CCN(CC)/[N+]([O-])=N/Oc1cc(O/[N+]([O-])=N/N2CCCC2CO)c([N+](=O)[O-])cc1[N+](=O)[O-] (centres undefined) | 20 µM (active)
73 | O=c1[nH]c2cc(Br)ccc2n2cccc12 | inactive
74 | O=C(CC1N=C2c3ccccc3N=C(SCc3cccc(Cl)c3)N2C1=O)NCc1ccc2c(c1)OCO2 (centres undefined) | inactive
75 | CCN(c1ccccc1)S(=O)(=O)c1ccc2[nH]c(=O)[nH]c2c1 | 56.2 µM (active)
76 | CCOC(=O)c1c(C)[nH]c(C)c1S(=O)(=O)N(C)CC(=O)N1CCN(c2ccccc2)CC1 | inactive
77 | Cc1ccccc1CSc1nc2c([nH]c3ccccc32)c(=O)n1C | inactive
78 | COCCNC(=O)c1ccc2c(c1)N=C(C)c1cc(C)ccc1S2 | inactive

Row | SMILES | Potency
79 | COc1ccc(OC)c2sc(N3CCN(C(=O)C4COc5ccccc5O4)CC3)nc12 (centres undefined) | inactive
80 | CC1CCCC(C)N1C(=O)CN1CCN(c2nc(-c3ccc(F)cc3)cs2)CC1 (centres undefined) | 79.4 µM (active)
81 | COc1ccc(C(=O)CCc2ccccc2O)c(OC)c1 | inactive
82 | Cc1ccc2onc(CC(=O)N3CCN(c4ccc(Cl)cc4)CC3)c2c1 | inactive
83 | O=C(c1ccc(Cl)cc1)c1ccc(OCC(O)CN2CCCCC2)cc1 (centres undefined) | inactive
84 | Cc1ccc(Cl)cc1NC(=O)C(C)n1nnc2sc(-c3ccccc3)cc2c1=O (centres undefined) | 50.1 µM (active)
85 | Cc1cc(C)cc(NS(=O)(=O)c2ccc3[nH]cc(C(=O)N4CCCCC4)c(=O)c3c2)c1 | inactive
86 | NS(=O)(=O)c1ccc2nc(NC(=O)COc3ccccc3)sc2c1 | inactive
87 | COc1ccc(-n2c(SCC(N)=O)nc3c(oc4ccccc43)c2=O)cc1 | inactive
88 | Cc1cccc2c(=O)cc(CSc3ccccc3NC(=O)C(C)C)[nH]c12 | inactive
89 | Cc1ccc(S(=O)(=O)N2CCOCC2)cc1C(=O)Nc1ccccc1N1CCCC1 | inactive
90 | C[C@H](NC(=O)c1ccccc1)C(=O)OCC(=O)c1c[nH]c2ccccc12 | inactive
91 | COc1cccc(-c2nn(-c3ccccc3)cc2/C=C(\C#N)C(=O)NCCCn2ccnc2)c1 | 44.7 µM (active)
92 | N#C/C(=C/c1ccc(N2CCOCC2)o1)C(=O)N1CCOCC1 | inactive
93 | CCCCC1(C(=O)OCC)NC(c2ccc(O)cc2)C2C(=O)N(c3ccccc3)C(=O)C21 (centres undefined) | 28.2 µM (active)
94 | COc1ccc(-c2nnc(SCC(=O)Nc3ccccc3C)o2)cc1OC | inactive
95 | C[n+]1ccc(C(=O)NCc2ccccc2)cc1 | inactive
96 | CC1CC(C)CN(CCOc2cccc3ccccc23)C1 (centres undefined) | inactive
97 | COC(=O)CC1Oc2ccccc2-n2cc(-c3ccccc3)nc21 (centres undefined) | inactive
98 | COc1ccc(C2/C(=C(/O)c3ccccc3)C(=O)C(=O)N2C)c(OC)c1 (centres undefined) | inactive
99 | O=C(c1ccc2c(c1)N(Cc1ccc(F)cc1)C(=O)c1ccccc1S2(=O)=O)N1CCN(c2ccccn2)CC1 | inactive
100 | CCOc1ccc(/C(O)=C2/C(=O)C(=O)N(Cc3cccnc3)C2c2ccc(N(C)C)cc2)c(C)c1 (centres undefined) | 56.2 µM (active)
101 | CCN(CC)c1ccc(NC(=O)Cn2nc3c(cc2=O)CCCC3)c(C)c1 | inactive
102 | Cn1c(=O)oc2cc(S(=O)(=O)CCC(=O)NCCc3ccc(Cl)cc3)ccc21 | inactive
103 | C=CCc1ccccc1OCC(O)CN1CCN(CCO)CC1 (centres undefined) | inactive
104 | COc1ccc(CC(=O)NCCc2sc3nc(-c4ccc(OC)cc4)nn3c2C)cc1 | inactive
